# Measurements taken from ChEMBL document CHEMBL1961873, “Compounds: GSK PKIS; Assays: Nanosyn kinase panel” (2012).
# “And” between values parts separate entries of the source, which are not always exact repeats. Equal entries are not always repeated.
# Legend:
# [1] = target: T1, Inhibitor of nuclear factor kappa-B kinase subunit epsilon (Homo sapiens) (UniProt Q14164); details: at 1 µM;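 note: reported values are averaged percent inhibition figures against human IKKε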
# T1 sequence (whole entry): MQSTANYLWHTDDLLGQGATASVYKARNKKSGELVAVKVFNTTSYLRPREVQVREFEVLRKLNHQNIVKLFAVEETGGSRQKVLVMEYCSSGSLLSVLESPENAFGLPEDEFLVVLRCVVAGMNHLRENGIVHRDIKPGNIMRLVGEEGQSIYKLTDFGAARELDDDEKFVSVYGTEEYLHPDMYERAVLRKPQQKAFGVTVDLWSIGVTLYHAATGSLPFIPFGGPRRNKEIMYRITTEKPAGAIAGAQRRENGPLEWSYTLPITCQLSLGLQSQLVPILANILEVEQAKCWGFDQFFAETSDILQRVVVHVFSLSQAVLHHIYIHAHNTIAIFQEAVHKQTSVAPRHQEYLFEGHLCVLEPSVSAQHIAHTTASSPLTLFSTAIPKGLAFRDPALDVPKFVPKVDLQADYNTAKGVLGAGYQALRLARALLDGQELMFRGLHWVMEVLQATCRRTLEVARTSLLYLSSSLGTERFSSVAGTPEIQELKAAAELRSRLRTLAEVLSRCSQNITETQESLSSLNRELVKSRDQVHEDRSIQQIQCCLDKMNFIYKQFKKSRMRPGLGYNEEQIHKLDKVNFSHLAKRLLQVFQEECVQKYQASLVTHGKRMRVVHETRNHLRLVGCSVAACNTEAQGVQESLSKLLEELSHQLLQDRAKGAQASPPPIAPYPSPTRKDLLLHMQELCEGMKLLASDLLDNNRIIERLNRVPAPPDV
# [2] = target: T2, Serine/threonine-protein kinase Nek1 (Homo sapiens) (UniProt Q96PY6); details: at 0.1 µM
# T2 sequence (whole entry): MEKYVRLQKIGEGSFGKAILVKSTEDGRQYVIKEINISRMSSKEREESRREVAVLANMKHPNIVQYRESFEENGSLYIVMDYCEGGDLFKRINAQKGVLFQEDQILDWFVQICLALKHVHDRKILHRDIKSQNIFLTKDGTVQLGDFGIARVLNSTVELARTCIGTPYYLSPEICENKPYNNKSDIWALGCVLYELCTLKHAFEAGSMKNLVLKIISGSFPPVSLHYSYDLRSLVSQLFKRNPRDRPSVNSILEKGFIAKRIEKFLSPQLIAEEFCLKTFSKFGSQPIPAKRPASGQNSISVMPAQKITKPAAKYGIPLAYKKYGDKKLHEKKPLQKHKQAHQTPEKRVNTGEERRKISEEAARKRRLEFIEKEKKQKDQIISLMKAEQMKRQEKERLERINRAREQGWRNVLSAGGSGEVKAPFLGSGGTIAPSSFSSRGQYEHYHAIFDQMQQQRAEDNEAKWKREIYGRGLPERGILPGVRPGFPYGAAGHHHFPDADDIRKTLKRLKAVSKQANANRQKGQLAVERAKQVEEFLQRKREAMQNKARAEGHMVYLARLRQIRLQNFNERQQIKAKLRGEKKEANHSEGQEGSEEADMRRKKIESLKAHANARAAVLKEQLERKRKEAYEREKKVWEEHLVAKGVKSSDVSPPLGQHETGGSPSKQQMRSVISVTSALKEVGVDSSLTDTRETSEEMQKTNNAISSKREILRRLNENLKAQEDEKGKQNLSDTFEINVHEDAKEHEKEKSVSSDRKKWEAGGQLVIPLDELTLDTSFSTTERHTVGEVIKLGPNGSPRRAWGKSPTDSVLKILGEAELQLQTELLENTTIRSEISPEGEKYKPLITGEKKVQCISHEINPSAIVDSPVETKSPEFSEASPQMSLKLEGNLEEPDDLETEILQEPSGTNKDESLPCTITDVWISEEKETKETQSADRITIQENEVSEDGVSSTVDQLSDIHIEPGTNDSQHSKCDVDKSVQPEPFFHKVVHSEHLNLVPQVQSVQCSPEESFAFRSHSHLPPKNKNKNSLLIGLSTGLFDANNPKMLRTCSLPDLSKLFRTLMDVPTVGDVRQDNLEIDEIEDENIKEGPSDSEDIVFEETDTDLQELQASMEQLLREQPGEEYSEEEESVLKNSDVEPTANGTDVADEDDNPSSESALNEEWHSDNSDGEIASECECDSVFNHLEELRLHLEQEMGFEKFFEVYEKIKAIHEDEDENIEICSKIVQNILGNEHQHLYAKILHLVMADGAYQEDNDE
# [3] = target: T2, Serine/threonine-protein kinase Nek1 (Homo sapiens); details: at 1 µM
# [4] = target: T3, Serine/threonine-protein kinase Nek2 (Homo sapiens) (UniProt P51955); details: at 0.1 µM
# T3 sequence (whole entry): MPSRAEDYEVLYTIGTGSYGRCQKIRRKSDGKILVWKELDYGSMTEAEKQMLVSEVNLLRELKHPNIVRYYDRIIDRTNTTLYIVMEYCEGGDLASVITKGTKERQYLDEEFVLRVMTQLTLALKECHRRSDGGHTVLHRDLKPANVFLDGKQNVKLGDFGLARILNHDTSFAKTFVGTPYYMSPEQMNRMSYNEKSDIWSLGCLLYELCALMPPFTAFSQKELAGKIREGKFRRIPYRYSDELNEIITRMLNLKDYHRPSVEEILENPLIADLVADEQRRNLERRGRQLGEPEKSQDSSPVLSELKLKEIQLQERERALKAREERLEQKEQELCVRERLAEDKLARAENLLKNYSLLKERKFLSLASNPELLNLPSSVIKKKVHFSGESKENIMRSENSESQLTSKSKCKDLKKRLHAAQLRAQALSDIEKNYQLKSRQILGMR
# [5] = target: T3, Serine/threonine-protein kinase Nek2 (Homo sapiens); details: at 1 µM
# [6] = target: Serine/threonine-protein kinase Nek6 (Homo sapiens) (UniProt Q9HC98); details: at 0.1 µM
# [7] = target: Serine/threonine-protein kinase Nek6 (Homo sapiens) (UniProt Q9HC98); details: at 1 µM
# [8] = target: Serine/threonine-protein kinase Nek7 (Homo sapiens) (UniProt Q8TDX7); details: at 0.1 µM
# [9] = target: Serine/threonine-protein kinase Nek7 (Homo sapiens) (UniProt Q8TDX7); details: at 1 µM
# [10] = target: T4, Serine/threonine-protein kinase Nek9 (Homo sapiens) (UniProt Q8TD19); details: at 0.1 µM
# T4 sequence (whole entry): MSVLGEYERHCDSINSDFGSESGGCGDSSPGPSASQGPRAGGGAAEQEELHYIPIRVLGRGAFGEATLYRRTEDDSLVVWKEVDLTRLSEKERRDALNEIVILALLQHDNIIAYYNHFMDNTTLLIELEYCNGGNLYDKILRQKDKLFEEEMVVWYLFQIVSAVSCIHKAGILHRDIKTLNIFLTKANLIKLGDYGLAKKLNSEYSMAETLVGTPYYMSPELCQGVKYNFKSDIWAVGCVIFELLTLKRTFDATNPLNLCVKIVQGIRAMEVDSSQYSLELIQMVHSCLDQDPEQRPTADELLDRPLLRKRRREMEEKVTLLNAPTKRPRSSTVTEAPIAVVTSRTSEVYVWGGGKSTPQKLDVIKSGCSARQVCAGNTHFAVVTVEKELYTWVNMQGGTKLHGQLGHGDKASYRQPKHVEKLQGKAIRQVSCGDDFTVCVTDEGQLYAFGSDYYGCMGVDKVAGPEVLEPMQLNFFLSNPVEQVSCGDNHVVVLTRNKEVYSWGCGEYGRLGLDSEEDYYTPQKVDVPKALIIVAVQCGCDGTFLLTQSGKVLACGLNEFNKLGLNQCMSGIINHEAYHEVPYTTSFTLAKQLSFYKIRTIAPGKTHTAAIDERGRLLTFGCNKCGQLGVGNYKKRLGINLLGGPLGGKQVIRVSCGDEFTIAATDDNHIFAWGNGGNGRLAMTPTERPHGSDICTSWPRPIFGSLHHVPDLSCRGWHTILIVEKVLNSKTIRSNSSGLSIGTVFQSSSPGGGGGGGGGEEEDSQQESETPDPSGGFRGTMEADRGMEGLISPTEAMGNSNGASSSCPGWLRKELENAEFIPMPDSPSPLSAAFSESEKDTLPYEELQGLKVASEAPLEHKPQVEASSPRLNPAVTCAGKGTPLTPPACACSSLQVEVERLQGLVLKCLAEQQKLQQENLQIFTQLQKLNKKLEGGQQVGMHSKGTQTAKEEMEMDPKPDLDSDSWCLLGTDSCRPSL
# [11] = target: T4, Serine/threonine-protein kinase Nek9 (Homo sapiens); details: at 1 µM
# [12] = target: Serine/threonine-protein kinase PLK1 (Homo sapiens) (UniProt P53350); details: at 0.1 µM
# [13] = target: Serine/threonine-protein kinase PLK1 (Homo sapiens) (UniProt P53350); details: at 1 µM
# [14] = target: T5, Dual specificity protein kinase TTK (Homo sapiens) (UniProt P33981); details: at 0.1 µM
# T5 sequence (whole entry): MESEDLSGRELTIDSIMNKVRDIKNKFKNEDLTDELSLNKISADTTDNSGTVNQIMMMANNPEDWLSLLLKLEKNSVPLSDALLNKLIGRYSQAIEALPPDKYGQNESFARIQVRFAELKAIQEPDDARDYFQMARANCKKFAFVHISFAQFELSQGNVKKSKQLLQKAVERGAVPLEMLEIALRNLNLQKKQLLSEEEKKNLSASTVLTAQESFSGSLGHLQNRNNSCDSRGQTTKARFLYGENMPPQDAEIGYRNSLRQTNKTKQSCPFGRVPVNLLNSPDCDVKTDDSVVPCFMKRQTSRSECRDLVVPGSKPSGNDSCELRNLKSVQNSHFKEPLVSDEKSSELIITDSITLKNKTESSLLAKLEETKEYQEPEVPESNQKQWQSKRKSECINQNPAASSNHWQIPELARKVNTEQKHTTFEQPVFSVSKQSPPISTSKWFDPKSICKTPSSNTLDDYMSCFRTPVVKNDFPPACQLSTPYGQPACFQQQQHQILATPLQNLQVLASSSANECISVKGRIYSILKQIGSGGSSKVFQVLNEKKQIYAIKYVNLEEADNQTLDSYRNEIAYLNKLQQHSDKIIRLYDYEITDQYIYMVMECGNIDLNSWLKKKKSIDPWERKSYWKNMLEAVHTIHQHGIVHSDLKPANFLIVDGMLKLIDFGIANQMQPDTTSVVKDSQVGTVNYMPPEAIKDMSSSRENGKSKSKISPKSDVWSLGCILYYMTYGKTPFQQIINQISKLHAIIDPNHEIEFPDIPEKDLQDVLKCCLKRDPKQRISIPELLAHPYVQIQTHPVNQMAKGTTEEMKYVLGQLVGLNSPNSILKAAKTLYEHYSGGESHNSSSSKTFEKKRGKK
# [15] = system: T6, Receptor-type tyrosine-protein kinase FLT3 (Homo sapiens), P36888 [D835Y]; details: at 1 µM
# T6 sequence (whole entry): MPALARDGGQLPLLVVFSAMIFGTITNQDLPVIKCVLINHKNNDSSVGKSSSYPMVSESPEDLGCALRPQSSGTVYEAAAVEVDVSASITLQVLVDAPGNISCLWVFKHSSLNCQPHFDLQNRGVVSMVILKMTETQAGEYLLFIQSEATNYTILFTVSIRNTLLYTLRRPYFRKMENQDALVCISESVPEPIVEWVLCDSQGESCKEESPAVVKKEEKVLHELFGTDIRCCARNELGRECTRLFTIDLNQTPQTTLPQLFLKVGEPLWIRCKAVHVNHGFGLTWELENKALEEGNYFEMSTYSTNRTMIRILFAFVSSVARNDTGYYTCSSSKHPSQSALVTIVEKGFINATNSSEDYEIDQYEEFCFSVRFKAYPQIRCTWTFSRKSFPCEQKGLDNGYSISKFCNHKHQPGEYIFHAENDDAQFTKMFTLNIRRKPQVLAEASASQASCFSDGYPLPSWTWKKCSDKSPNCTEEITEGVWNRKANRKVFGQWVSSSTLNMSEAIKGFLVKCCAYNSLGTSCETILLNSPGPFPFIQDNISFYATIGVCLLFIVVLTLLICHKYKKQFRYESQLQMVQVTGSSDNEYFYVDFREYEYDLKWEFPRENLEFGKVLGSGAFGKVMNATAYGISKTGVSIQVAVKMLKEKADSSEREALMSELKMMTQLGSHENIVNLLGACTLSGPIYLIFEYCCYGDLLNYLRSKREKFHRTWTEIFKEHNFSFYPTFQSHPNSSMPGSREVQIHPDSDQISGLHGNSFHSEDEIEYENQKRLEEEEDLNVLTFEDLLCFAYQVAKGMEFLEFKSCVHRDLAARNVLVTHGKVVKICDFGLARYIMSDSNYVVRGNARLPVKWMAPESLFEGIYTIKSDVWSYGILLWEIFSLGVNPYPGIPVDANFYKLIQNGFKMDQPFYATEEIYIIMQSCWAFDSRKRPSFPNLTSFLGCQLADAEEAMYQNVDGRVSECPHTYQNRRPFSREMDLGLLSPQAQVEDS
# [16] = target: Vascular endothelial growth factor receptor 3 (Homo sapiens) (UniProt P35916); details: at 0.1 µM
# [17] = target: Vascular endothelial growth factor receptor 3 (Homo sapiens) (UniProt P35916); details: at 1 µM
# [18] = target: Macrophage colony-stimulating factor 1 receptor (Homo sapiens) (UniProt P07333); details: at 0.1 µM
# [19] = target: Macrophage colony-stimulating factor 1 receptor (Homo sapiens) (UniProt P07333); details: at 1 µM
# [20] = target: Tyrosine-protein kinase Fyn (Homo sapiens) (UniProt P06241); details: at 0.1 µM
# Chain of Tyrosine-protein kinase Fyn (Homo sapiens) (P06241 2-537 limits assumed): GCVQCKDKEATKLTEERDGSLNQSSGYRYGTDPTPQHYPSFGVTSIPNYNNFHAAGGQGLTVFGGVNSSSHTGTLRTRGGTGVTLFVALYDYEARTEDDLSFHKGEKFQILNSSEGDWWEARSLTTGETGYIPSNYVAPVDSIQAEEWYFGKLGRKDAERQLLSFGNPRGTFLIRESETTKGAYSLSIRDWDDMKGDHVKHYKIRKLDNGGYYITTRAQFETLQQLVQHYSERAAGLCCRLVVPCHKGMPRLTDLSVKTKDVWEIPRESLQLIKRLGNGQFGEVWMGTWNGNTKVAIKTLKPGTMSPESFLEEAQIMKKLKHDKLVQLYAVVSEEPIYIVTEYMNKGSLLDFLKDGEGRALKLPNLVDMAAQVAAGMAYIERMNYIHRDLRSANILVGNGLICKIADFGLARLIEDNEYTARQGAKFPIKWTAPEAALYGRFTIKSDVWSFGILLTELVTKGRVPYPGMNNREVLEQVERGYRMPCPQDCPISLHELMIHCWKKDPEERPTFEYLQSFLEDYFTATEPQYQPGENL
# Chain of Serine/threonine-protein kinase Nek7 (Homo sapiens) (Q8TDX7 whole entry, looked up): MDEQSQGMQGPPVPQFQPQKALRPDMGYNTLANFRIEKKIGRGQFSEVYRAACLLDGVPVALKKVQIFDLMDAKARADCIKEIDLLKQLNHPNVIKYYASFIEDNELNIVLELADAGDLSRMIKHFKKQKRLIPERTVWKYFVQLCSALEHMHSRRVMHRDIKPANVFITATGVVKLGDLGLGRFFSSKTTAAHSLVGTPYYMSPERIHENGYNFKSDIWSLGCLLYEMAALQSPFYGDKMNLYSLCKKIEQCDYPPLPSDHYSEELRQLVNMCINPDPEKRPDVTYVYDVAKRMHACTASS
# Chain of Macrophage colony-stimulating factor 1 receptor (Homo sapiens) (P07333 whole entry): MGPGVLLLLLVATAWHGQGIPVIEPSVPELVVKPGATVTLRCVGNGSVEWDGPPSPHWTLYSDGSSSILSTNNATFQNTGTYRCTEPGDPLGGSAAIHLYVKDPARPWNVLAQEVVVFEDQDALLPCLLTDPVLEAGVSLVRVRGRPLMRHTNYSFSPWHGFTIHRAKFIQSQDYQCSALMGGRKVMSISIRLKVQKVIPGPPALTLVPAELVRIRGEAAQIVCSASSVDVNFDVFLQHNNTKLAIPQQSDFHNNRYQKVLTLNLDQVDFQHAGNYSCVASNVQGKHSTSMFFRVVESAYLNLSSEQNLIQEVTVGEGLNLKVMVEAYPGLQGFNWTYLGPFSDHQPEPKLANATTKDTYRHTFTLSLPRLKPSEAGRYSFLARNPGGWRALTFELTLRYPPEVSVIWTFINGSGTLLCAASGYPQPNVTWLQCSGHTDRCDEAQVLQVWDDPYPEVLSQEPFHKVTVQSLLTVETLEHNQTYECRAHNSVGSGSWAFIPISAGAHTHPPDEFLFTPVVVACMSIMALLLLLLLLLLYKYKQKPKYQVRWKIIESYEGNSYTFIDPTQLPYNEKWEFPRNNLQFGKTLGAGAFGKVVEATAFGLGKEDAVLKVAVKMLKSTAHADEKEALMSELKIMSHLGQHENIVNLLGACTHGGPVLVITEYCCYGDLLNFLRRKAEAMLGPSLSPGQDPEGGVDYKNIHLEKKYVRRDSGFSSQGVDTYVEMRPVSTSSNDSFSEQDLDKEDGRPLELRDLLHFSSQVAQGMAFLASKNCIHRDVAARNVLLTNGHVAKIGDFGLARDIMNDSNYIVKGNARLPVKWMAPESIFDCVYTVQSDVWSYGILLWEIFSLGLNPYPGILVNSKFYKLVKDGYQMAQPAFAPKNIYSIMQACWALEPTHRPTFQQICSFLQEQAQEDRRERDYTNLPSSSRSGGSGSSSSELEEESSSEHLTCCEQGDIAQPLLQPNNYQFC
# Chain of Serine/threonine-protein kinase PLK1 (Homo sapiens) (P53350 whole entry): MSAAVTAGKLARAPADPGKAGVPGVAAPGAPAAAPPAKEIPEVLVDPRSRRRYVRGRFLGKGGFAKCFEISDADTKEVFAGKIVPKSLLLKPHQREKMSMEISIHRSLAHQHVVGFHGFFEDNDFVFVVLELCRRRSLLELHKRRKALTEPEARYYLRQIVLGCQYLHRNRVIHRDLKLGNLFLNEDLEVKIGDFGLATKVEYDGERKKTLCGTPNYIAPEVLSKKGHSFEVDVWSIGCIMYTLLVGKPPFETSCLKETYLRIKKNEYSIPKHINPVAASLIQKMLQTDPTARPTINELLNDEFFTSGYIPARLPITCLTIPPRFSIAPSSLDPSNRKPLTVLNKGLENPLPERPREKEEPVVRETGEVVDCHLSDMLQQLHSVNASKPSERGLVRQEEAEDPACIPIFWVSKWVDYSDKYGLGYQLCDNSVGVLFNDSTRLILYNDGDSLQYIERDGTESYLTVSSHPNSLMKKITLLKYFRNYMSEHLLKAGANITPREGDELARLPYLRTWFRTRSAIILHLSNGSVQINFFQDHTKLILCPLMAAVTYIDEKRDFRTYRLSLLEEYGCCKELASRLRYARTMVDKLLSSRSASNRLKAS
# Chain of Serine/threonine-protein kinase Nek6 (Homo sapiens) (Q9HC98 whole entry): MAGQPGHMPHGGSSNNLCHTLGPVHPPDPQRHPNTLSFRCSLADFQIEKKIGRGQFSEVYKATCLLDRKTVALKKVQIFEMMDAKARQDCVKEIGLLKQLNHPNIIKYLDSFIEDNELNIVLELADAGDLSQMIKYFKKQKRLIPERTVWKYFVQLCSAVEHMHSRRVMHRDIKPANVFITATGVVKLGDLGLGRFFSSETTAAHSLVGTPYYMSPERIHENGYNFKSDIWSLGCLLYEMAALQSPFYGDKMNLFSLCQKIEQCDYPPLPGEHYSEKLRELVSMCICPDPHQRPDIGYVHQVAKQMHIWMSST
# Chain of Vascular endothelial growth factor receptor 3 (Homo sapiens) (P35916 whole entry): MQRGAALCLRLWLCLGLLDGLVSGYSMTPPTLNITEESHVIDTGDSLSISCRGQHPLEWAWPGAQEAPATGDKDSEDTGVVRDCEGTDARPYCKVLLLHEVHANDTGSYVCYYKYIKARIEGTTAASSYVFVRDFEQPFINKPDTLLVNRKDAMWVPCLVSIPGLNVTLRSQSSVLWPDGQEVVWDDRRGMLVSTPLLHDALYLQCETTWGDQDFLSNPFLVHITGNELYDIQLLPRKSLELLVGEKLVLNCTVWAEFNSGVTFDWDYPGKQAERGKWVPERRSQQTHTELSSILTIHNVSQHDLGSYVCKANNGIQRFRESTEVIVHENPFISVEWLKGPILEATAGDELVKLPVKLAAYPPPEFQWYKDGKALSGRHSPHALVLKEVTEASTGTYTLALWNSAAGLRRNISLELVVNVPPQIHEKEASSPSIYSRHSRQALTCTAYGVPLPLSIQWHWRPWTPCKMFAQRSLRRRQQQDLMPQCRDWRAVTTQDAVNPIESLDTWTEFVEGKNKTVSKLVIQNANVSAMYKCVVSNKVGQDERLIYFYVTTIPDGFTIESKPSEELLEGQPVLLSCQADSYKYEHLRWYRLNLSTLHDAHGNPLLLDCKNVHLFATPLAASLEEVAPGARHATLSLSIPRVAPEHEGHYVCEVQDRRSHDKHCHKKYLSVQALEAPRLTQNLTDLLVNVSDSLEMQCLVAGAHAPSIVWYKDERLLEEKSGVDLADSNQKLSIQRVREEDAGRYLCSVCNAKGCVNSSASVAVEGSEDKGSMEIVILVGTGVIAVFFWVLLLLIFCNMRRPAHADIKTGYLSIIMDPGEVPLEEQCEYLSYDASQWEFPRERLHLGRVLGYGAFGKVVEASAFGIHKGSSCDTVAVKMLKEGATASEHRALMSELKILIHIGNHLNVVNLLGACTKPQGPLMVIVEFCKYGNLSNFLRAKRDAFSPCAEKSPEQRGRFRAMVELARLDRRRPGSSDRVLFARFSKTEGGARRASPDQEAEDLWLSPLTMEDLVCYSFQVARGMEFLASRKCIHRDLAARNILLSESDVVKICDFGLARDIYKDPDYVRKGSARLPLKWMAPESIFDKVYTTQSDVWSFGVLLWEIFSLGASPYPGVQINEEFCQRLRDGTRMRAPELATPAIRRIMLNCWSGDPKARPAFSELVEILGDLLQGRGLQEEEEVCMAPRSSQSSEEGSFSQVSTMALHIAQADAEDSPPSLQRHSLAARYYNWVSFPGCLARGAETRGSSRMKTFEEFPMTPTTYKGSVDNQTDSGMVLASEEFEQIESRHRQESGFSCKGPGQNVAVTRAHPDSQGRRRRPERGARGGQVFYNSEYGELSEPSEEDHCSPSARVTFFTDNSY
SMILES,inhibition [1],inhibition [2],inhibition [3],inhibition [4],inhibition [5],inhibition [6],inhibition [7],inhibition [8],inhibition [9],inhibition [10],inhibition [11],inhibition [12],inhibition [13],inhibition [14],inhibition [15],inhibition [16],inhibition [17],inhibition [18],inhibition [19],inhibition [20]
Fc1cccc(COc2ccc(Nc3ncncc3C#Cc3ccccc3)cc2Cl)c1,8.55%,3.31%,4.09%,5.61%,4.52%,1.91%,3.93%,2.36%,2.64%,10.8%,8.71%,3.37%,3.17%,7.47%,-0.95%,4.04%,0.69%,3.32%,4.86%,1.15%
CS(=O)(=O)Nc1ccc(-c2cc(-c3ccccc3)cc(C(N)=O)c2N)cc1,1.3%,1.84%,1.25%,4.07%,2.73%,1.42%,-0.5%,1.35%,6.39%,2.67%,1.82%,0.78%,3.05%,3.79%,-1.74%,11.7%,14.7%,1.42%,9.05%,1.39%
Nc1nonc1-c1nc2cnccc2n1C1CC1,11.3% and 10.2%,1.72% and 1.48%,6.39% and 2.72%,5.51% and 2.84%,4.67% and 4.04%,3.25% and -0.01%,-0.06% and 2.15%,3.77% and 4.5%,2.89% and 3.28%,8.67% and 3.36%,1.51% and 3.66%,3.84% and 2.82%,5.97% and 4.56%,5.61% and 5.02%,7.78% and 5.95%,5.27% and -4.56%,21.9% and 17.5%,3.87% and 1.25%,10.1% and 8.4%,1.35% and -1.92%
